{
  "source": "the supplement of paper PMC4894684",
  "note": "Structures can show the parent of a compound that is named as a salt. ± gives the standard deviation of the averaged measurements.",
  "data": [
    {"system": "Toxoplasma gondii RH (in HFF)", "assay": "parasite growth relative to the screen mean (all compounds = 100%); higher = less inhibition of parasite growth", "conditions": "5 µM; 72 h; oxygen 21 %", "how_it_was_run": "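Growth values are relative to the mean of the whole screen and averaged over duplicate screens, with all compounds together set to 100%. Parasites (RH β-Gal–GFP Toxoplasma, MOI 1:5) were added within 2 h of pinning compounds at 5 µM final onto confluent human foreskin fibroblasts and grown 72 h at 21% O2. Parasite number came from CPRG β-Gal readings against in-plate standard curves.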", "units": {"parasite growth": "%"}, "values": [
      {"smiles": "CC(C(=O)OC1CC2CCC(C1)N2C)c1ccc(Br)cc1", "note": "(centres undefined) [PG-9 maleate]", "parasite growth": "101 ± 1.4"},
      {"smiles": "N.N.[Cl][Pt][Cl]", "note": "[Cisplatin]", "parasite growth": "144 ± 80"},
      {"smiles": "c1ccc2c(c1)[I+]c1ccccc1-2", "note": "[Diphenyleneiodonium chloride]", "parasite growth": "< 0"},
      {"smiles": "NC1(c2ccccc2Cl)CCCCC1=O", "note": "(centres undefined) [Norketamine hydrochloride]", "parasite growth": "86.9 ± 27"},
      {"smiles": "CN1[C@@H]2CC[C@H]1C[C@@H](OC(=O)c1cc(Cl)cc(Cl)c1)C2", "parasite growth": "70.1 ± 18"},
      {"smiles": "O=C(O)C1=CCCN(CCOC(c2ccc(C(F)(F)F)cc2)c2ccc(C(F)(F)F)cc2)C1", "note": "[CI 966 hydrochloride]", "parasite growth": "137 ± 5.2"},
      {"smiles": "COc1cc2c(cc1OC)C1CC(=O)C(CC(C)C)CN1CC2", "note": "(centres undefined) [Tetrabenazine]", "parasite growth": "132 ± 1.5"},
      {"smiles": "COC(=O)/C=C/C(=O)N[C@@H]1CC[C@@]2(O)[C@H]3Cc4ccc(O)c5c4[C@@]2(CCN3CC2CC2)[C@H]1O5", "note": "[β-Funaltrexamine hydrochloride]", "parasite growth": "74.5 ± 28"},
      {"smiles": "CC(C)(c1ccc(OCC2CO2)cc1)c1ccc(OCC2CO2)cc1", "note": "(centres undefined)", "parasite growth": "157 ± 30"},
      {"smiles": "c1ccc(C2CC2)c(OCC2=NCCN2)c1", "note": "[Cirazoline hydrochloride]", "parasite growth": "91.7 ± 19"},
      {"smiles": "O=C1CSC(c2ccccc2Cl)c2cc(Cl)ccc2N1", "note": "(centres undefined)", "parasite growth": "153 ± 4.7"},
      {"smiles": "CCCN(C/C=C/I)C1CCc2ccc(O)cc2C1", "note": "(centres undefined) [7-Hydroxy-PIPAT maleate]", "parasite growth": "181 ± 37"},
      {"smiles": "COc1cc(N)c(Cl)cc1C(=O)NC1CN2CCC1CC2", "note": "(centres undefined) [Zacopride hydrochloride]", "parasite growth": "142 ± 12"},
      {"smiles": "Cc1nc(N)sc1CCN", "note": "[Amthamine dihydrobromide]", "parasite growth": "94 ± 4.8"},
      {"smiles": "O=c1cccc2n1C[C@@H]1CNC[C@H]2C1", "note": "[(-)-Cytisine]", "parasite growth": "128 ± 26"},
      {"smiles": "Oc1ccc2c3c1O[C@H]1c4[nH]c5c(c4C[C@@]4(O)[C@@H](C2)N(CC2CC2)CC[C@]314)C[C@@]1(O)[C@H]2Cc3ccc(O)c4c3[C@@]1(CCN2CC1CC1)[C@H]5O4", "note": "[nor-Binaltorphimine dihydrochloride]", "parasite growth": "123 ± 3.2"},
      {"smiles": "C[C@@H]1CC[C@H]2[C@@H](C)C(=O)O[C@@H]3O[C@@]4(C)CC[C@@H]1[C@]32OO4", "note": "[Artemisinin]", "parasite growth": "31.6 ± 8.8"},
      {"smiles": "CCN1C[C@]2(COC(=O)c3ccccc3N3C(=O)C[C@H](C)C3=O)CC[C@H](OC)[C@@]34[C@@H]5C[C@H]6[C@H](OC)[C@@H]5[C@](O)(C[C@@H]6OC)[C@](O)([C@@H](OC)[C@H]23)[C@@H]14", "note": "[Methyllycaconitine citrate]", "parasite growth": "83.1 ± 5.7"},
      {"smiles": "CCC1(C2=NCCN2)Cc2ccccc2O1", "note": "(centres undefined) [Efaroxan hydrochloride]", "parasite growth": "113 ± 6.3"},
      {"smiles": "CC(N)Cc1c[nH]c2ccc(O)cc12", "note": "(stereo not drawn) [α-Methyl-5-hydroxytryptamine maleate]", "parasite growth": "144 ± 31"},
      {"smiles": "Cc1onc(O)c1CC(N)C(=O)O", "note": "(racemic) [(RS)-AMPA hydrobromide]", "parasite growth": "121 ± 16"},
      {"smiles": "Cc1onc(O)c1CC(N)C(=O)O", "note": "(racemic)", "parasite growth": "107 ± 41"},
      {"smiles": "c1ccc(CCCCN2CCC(c3ccccc3)CC2)cc1", "note": "[4-PPBP maleate]", "parasite growth": "82.8 ± 5.3"},
      {"smiles": "OC1CCCCC1N1CCC(c2ccccc2)CC1", "note": "(racemic) [(±)-Vesamicol hydrochloride]", "parasite growth": "100 ± 8.3"},
      {"smiles": "O=C(O)c1ccc2[nH]cc(CCCCN3CC=C(c4ccccc4)CC3)c2c1", "note": "[Carmoxirole hydrochloride]", "parasite growth": "103 ± 7.4"},
      {"smiles": "Cn1c2c(c3ccccc31)CCNCC2", "parasite growth": "118 ± 15"},
      {"smiles": "COc1ccc(CNC(=O)/C=C/c2ccc3[nH]cc(CCN(C)C)c3c2)cc1", "parasite growth": "98.3 ± 31"},
      {"smiles": "NCc1cc(O)no1", "note": "[Muscimol]", "parasite growth": "154 ± 28"},
      {"smiles": "CNCCc1cnc[nH]1", "note": "[N α-Methylhistamine dihydrochloride]", "parasite growth": "102 ± 1.5"},
      {"smiles": "NCC(CS(=O)(=O)O)c1ccc(Cl)cc1", "note": "(centres undefined) [Saclofen]", "parasite growth": "114 ± 24"},
      {"smiles": "CC(=O)N1CC[N+](C)(C)CC1", "note": "[4-Acetyl-1,1-dimethylpiperazinium iodide]", "parasite growth": "130 ± 13"},
      {"smiles": "N[C@@]1(C(=O)O)CC[C@@H](C(=O)O)C1", "parasite growth": "111 ± 27"},
      {"smiles": "CCOC(=O)c1ncn2c1[C@@H]1CCCN1C(=O)c1cc(OC)ccc1-2", "parasite growth": "93.9 ± 12"},
      {"smiles": "O[C@H]1[C@H](O)[C@@H](O)CN2CC[C@H](O)[C@H]12", "note": "[Castanospermine]", "parasite growth": "150 ± 7.6"},
      {"smiles": "Cc1cc(C)cc(C(=O)OC2C[C@H]3CC[C@@H](C2)N3C)c1", "note": "(some centres undefined) [Tropanyl-3,5-dimethylbenzoate]", "parasite growth": "97.3 ± 3.6"},
      {"smiles": "CN1C(=O)CCS(=O)(=O)C1c1ccc(Cl)cc1", "note": "(centres undefined) [Chlormezanone]", "parasite growth": "145 ± 22"},
      {"smiles": "CC[C@@H](CO)NC(=O)[C@@H]1C=C2c3cccc4c3c(cn4C)C[C@H]2N(C)C1", "note": "[Methysergide maleate]", "parasite growth": "189 ± 24"},
      {"smiles": "CC(C)(C)OC(=O)c1ncn2c1[C@@H]1CCCN1C(=O)c1c(Br)cccc1-2", "note": "[Bretazenil]", "parasite growth": "87.1 ± 5.4"},
      {"smiles": "Oc1cc2c(cc1O)[C@H]1c3ccccc3CN[C@@H]1CC2", "note": "(racemic) [Dihydrexidine hydrochloride]", "parasite growth": "153 ± 4.6"}
    ]}
  ]
}
